These results are taken from PubChem BioAssay (NCATS).

Records with an inconclusive call do not appear. The source made the active and inactive calls. Calls follow the shape of the dose curve; as a rule, active = well fitted curve in the direction sought with a large enough effect; inconclusive = small, poorly fitted or top-dose-only effect, or another doubt; inactive = no such curve, though single readings can be large; an effect the other way counts as inactive or inconclusive.

Assay [1] deals with Voltage-gated inwardly rectifying potassium channel KCNH2 (Homo sapiens) (UniProt Q12809). In words: qHTS Assay for Small Molecule Inhibitors of the Human hERG Channel Activity (AID 588834).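 Also: lower thallium flux fluorescence means stronger hERG block; nearly all actives have a fitted effect of over 50% in size.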 Also: potency is read from the fitted curve at half-maximal effect. In a few lines: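 Cells were infected with hERG-BacMam virus for 4 hrs at room temperature, grown overnight, then seeded at 2000/well. After dye loading and roughly 10 min compound treatment, thallium influx was triggered and fluorescence recorded.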
For orientation: In qHTS, concentration-response curves come from the screen itself.

The target in assay [2] is Luciferin 4-monooxygenase (Photinus pyralis) (UniProt P08659). In words: Biochemical firefly luciferase enzyme assay for NPC (AID 624030).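 Also: purified P. pyralis luciferase at 10 nM with luciferin and ATP substrate; series mostly up to about 59 µM; nearly all actives have a fitted effect of over 70% in size.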 In a few lines:
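Purified P. pyralis luciferase at 10 nM in 50 mM Tris Acetate (final), luminescence read within 5 minutes of enzyme addition to compounds. Activity normalised to PTC124 versus DMSO; concentration-response curves classed by r2, magnitude and activity.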

Assay [3] in a line: S16 Schwann cell viability assay (CellTiter-Glo assay) (AID 624031).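 Also: cellular ATP luminescence as a viability measure; series mostly up to about 58 µM; nearly all actives have a fitted effect of over 70% in size.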 In a few lines:
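Untransfected S16 rat Schwann cells; compound 24 h, 37 °C/5% CO2; CellTiter-Glo ATP luminescence. % activity vs no-cell wells and DMSO controls (0%); concentration-effect curves classed by r2, response magnitude, activity.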

Assay [4] in a line: S16 Schwann cell PMP22 intronic element firefly luciferase assay (AID 624032). Also: nearly all actives have a fitted effect of over 30% in size. Also: potency is read from the fitted curve at half-maximal effect. Summed up:
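Rat S16 Schwann cells stably carrying firefly luciferase driven by a PMP22 intronic element, in 10% FBS, treated 24 h at 37 C. ONE-Glo luminescence normalized to PTC124 control and DMSO (0%); curves classed by r2, magnitude and activity.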

Luciferin 4-monooxygenase (Photinus pyralis), sequence (P08659 whole entry, looked up): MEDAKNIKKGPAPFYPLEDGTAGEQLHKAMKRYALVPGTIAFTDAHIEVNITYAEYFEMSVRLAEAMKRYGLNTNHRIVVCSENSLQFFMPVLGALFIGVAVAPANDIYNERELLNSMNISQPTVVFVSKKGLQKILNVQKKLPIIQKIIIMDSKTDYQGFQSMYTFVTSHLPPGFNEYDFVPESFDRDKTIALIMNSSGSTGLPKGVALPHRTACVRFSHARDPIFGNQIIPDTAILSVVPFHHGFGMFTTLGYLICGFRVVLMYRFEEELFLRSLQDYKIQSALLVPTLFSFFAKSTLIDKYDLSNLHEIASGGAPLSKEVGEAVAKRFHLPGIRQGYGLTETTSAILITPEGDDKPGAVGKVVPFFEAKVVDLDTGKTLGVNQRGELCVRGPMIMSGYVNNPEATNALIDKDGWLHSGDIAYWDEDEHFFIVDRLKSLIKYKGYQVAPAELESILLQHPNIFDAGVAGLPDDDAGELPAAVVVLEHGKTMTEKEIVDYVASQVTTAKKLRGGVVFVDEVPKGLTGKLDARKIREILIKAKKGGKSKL
Voltage-gated inwardly rectifying potassium channel KCNH2 (Homo sapiens), sequence (Q12809 whole entry, looked up): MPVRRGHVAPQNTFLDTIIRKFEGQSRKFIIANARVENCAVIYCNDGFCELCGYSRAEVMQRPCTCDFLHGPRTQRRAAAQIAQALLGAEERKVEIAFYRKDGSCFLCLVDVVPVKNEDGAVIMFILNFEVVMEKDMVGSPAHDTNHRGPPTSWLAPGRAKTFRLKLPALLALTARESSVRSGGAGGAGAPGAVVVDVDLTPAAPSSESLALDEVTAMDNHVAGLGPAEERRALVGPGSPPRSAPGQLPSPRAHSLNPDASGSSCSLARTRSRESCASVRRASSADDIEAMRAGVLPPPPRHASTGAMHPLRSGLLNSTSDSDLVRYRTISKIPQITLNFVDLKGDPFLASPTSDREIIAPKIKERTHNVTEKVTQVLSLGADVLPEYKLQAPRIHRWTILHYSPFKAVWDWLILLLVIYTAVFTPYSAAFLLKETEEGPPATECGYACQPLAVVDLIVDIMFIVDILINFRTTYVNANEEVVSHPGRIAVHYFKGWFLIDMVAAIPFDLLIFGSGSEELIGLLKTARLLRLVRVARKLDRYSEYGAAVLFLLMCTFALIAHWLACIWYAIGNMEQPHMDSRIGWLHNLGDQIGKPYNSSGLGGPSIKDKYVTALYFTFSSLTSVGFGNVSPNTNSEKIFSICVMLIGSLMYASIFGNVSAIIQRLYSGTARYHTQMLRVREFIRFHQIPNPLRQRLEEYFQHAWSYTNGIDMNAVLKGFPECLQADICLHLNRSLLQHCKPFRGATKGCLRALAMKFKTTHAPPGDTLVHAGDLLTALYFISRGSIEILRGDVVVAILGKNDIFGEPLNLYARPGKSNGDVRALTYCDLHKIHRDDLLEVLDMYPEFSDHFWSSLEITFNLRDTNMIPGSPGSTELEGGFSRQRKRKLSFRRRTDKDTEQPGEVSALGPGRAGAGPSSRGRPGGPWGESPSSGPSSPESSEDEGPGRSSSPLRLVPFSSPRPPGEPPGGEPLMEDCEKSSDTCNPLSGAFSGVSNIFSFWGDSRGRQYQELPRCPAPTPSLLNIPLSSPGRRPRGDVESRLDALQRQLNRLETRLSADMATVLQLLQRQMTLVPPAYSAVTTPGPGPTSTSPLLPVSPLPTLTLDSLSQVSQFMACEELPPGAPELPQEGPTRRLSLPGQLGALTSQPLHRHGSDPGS

As to `CN1CCOC(c2ccccc2)c2ccccc2C1` (stereo not given), the Potency result in assay [1] was “inactive”.

For the compound `Cc1cc(O)cc2c1O[C@](C)(CCC[C@H](C)CCC[C@H](C)CCCC(C)C)CC2`, the Potency entry in assay [1], in assay [2] and in assay [3] was “inactive” each time.

With `O=C1NS(=O)(=O)c2ccccc21`, the Potency result in assay [1], in assay [2] and in assay [3] was “inactive” in each case.

Turning to `CC(=O)Oc1c(C)c(C)c2c(c1C)CC[C@@](C)(CCC[C@H](C)CCC[C@H](C)CCCC(C)C)O2`, the Potency result in assay [1] and in assay [2] was “inactive” throughout.

For the compound `COc1ccc2cc1Oc1ccc(cc1)C[C@H]1c3c(cc4c(c3Oc3cc5c(cc3OC)CCN(C)[C@@H]5C2)OCO4)CCN1C`, in assay [1], the Potency is 14.1 µM (active).

Turning to `O=C(O)COc1nn(Cc2ccccc2)c2ccccc12`, the Potency entry in assay [1], in assay [2] and in assay [3] was “inactive” each time.

As to `NCC(=O)CCC(=O)O`, the Potency entry in assay [1], in assay [2], in assay [3] and in assay [4] was “inactive” each time.

On to `CCCCc1ncc(/C=C(\Cc2cccs2)C(=O)O)n1Cc1ccc(C(=O)O)cc1`, for which the Potency result in assay [1], in assay [2] and in assay [3] was “inactive” throughout.

For the compound `Cc1cccc(C)c1NC(=O)CN(CC(=O)O)CC(=O)O`, the Potency result in assay [1], in assay [2], in assay [3] and in assay [4] was “inactive” each time.

Turning to `CC(=O)CCC(=O)O`, the Potency entry in assay [1], in assay [2] and in assay [3] was “inactive” in each case.

As to `Oc1cn2c(n1)Nc1ccc(Cl)c(Cl)c1C2`, the Potency result in assay [1], in assay [2] and in assay [3] was “inactive” in each case.

Take `O=c1cc[nH]c(=S)[nH]1`: the Potency result in assay [1], in assay [2], in assay [3] and in assay [4] was “inactive” throughout.

Regarding `CCC(=O)Nc1ccc(O)cc1`, the Potency entry in assay [1], in assay [2] and in assay [3] was “inactive” throughout.

Regarding `CC1(C)CO[C@@H](CC(=O)O)CN1`, the Potency entry in assay [1], in assay [2] and in assay [3] was “inactive” in each case.

With `O=C1OC(OC(=O)c2cccnc2Nc2cccc(C(F)(F)F)c2)c2ccccc21` (stereo not given), the Potency entry in assay [1], in assay [2] and in assay [3] was “inactive” each time.

Take `CC(=O)c1ccc2c(c1)N(CCCN(C)C)c1ccccc1S2`: the Potency in assay [1] was 4.47 µM (active). Also, the Potency result in assay [2], in assay [3] and in assay [4] was “inactive” throughout.

As for `CN1CCCCC1CCN1c2ccccc2Sc2ccc(S(C)=O)cc21` (stereo not given), the Potency entry in assay [1], in assay [2] and in assay [3] was “inactive” each time.

Turning to `CC(C)(C)NCC(O)COc1ccc(NC(=O)NC2CCCCC2)cc1` (stereo not given), the Potency result in assay [1], in assay [2], in assay [3] and in assay [4] was “inactive” in each case.

In the case of `Nc1nc2c(ncn2CCC(CO)CO)c(=O)[nH]1`, the Potency result in assay [1], in assay [2], in assay [3] and in assay [4] was “inactive” in each case.

Turning to `Cc1ncc(COP(=O)(O)O)c(C=O)c1O`, the Potency entry in assay [1], in assay [2], in assay [3] and in assay [4] was “inactive” in each case.

As for `COc1cc(C(=O)N2CCOCC2)cc(OC)c1OC`, the Potency result in assay [1], in assay [2], in assay [3] and in assay [4] was “inactive” throughout.

With `NC(CSCC(=O)O)C(=O)O` (stereo not given), the Potency result in assay [1], in assay [2] and in assay [3] was “inactive” throughout.

In the case of `C[C@@H]1CN(c2c(F)c(F)c3c(=O)c(C(=O)O)cn(C4CC4)c3c2F)C[C@H](C)N1`, the Potency entry in assay [1], in assay [2], in assay [3] and in assay [4] was “inactive” each time.

Regarding `COc1cc2[nH]c(=O)[nH]c(=O)c2cc1OC`, the Potency result in assay [1], in assay [2], in assay [3] and in assay [4] was “inactive” in each case.

In the case of `O=c1cc[nH]c(=O)[nH]1`, the Potency result in assay [1], in assay [2], in assay [3] and in assay [4] was “inactive” throughout.

`Nc1ccc(S(=O)(=O)NC(=O)c2ccccc2)cc1`: the Potency entry in assay [1], in assay [2] and in assay [3] was “inactive” throughout.

As for `O=c1cc(CO)occ1O`, the Potency entry in assay [1], in assay [2] and in assay [3] was “inactive” in each case.

For `O=C(O)CN1C(=O)c2cccc3cccc(c23)C1=O`, the Potency entry in assay [1], in assay [2] and in assay [3] was “inactive” in each case.

Take `CC(=O)Oc1ccc(C2(c3ccc(OC(C)=O)cc3)C(=O)Nc3ccccc32)cc1`: the Potency entry in assay [1], in assay [2] and in assay [3] was “inactive” in each case.

Consider `N[C@@H](CSCCCO)C(=O)O`, for which the Potency entry in assay [1], in assay [2], in assay [3] and in assay [4] was “inactive” throughout.

Regarding `CCCOC(=O)c1ccccc1`, the Potency entry in assay [1], in assay [2], in assay [3] and in assay [4] was “inactive” each time.

With `C[C@H]1O[C@@H](n2cc(F)c(=O)[nH]c2=O)[C@H](O)[C@@H]1O`, the Potency entry in assay [1], in assay [2] and in assay [3] was “inactive” throughout.

As for `CCOC(=O)[C@H](CCc1ccccc1)N[C@@H](C)C(=O)N1C(=O)N(C)C[C@H]1C(=O)O`, the Potency result in assay [1], in assay [2], in assay [3] and in assay [4] was “inactive” each time.

Consider `CCn1cc(C(=O)O)c(=O)c2cnc(N3CCNCC3)nc21`, for which the Potency result in assay [1], in assay [2] and in assay [3] was “inactive” in each case. Also, the Potency in assay [4] was 7.75 µM (active).

On to `O=C(Oc1ccccc1C(=O)O)c1ccccc1O`, for which the Potency result in assay [1], in assay [2] and in assay [3] was “inactive” in each case.

For `O=C(CCCN1CCN(c2ccccn2)CC1)c1ccc(F)cc1`, the Potency in assay [1] is 5.01 µM (active). Further, the Potency result in assay [2], in assay [3] and in assay [4] was “inactive” throughout.

Consider `O=C(O)c1ccccc1-c1ccc(C(F)(F)F)cc1`, for which the Potency result in assay [1], in assay [2] and in assay [3] was “inactive” each time.

Regarding `NS(=O)(=O)c1cc2c(cc1Cl)NC(CSCc1ccccc1)=NS2(=O)=O`, the Potency entry in assay [1], in assay [2], in assay [3] and in assay [4] was “inactive” in each case.

Take `CC(=O)Nc1ccc(/C=N/NC(N)=S)cc1`: the Potency result in assay [1], in assay [2], in assay [3] and in assay [4] was “inactive” each time.
